Source: PubChem BioAssay (EPA / NIEHS)
Where “and” joins values, the source holds several entries; their conditions need not be identical. Identical values can stand only once. Some compounds were tested as several samples or in several runs, with calls that do not always agree. Calls of active or inactive are those of the source. How the source made its calls: active means hit-call score of the fitted dose curve at least 0.9, where 1 is the maximum; inactive means score below 0.9.

How the values were obtained:
[1] = read-out: Human Leukocyte Antigen - DR isotype (HLADR), HLA-DRA (gene 3122); experiment: BSK_BE3C_HLADR: BioMAP Diversity Plus: BE3C Assay for Human Leukocyte Antigen - DR isotype (HLADR) Biomarker Activity (AID 2283032); conditions: primary human bronchial epithelial cells; actives raise or lower the signal
In short: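 ELISA read-out of HLA-DR on human lung bronchial epithelial primary cells, measured 24 h post-dosing. Both increases and decreases were scored relative to DMSO vehicle.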

[2] = read-out: Vascular cell adhesion molecule 1 (VCAM1), VCAM1 (gene 7412); experiment: BSK_4H_VCAM1: BioMAP Diversity Plus: 4H Assay for Vascular cell adhesion molecule 1 (VCAM1) Biomarker Activity (AID 2283033); conditions: primary human endothelial cells (HUVEC); actives raise or lower the signal
In short: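 ELISA read-out of VCAM-1 on human umbilical vein endothelium 24 hours after chemical dosing; gain or loss of signal was fitted relative to DMSO, with sulforhodamine B staining of parallel cultures flagging overt cytotoxicity.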

[3] = read-out: Interferon-gamma inducible Protein 10 (IP10), CXCL10 (gene 3627); experiment: BSK_BE3C_IP10: BioMAP Diversity Plus: BE3C Assay for Interferon-gamma inducible Protein 10 (IP10) Biomarker Activity (AID 2283034); conditions: primary human bronchial epithelial cells; actives raise or lower the signal
In short: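 Chemical is dosed onto human lung bronchial epithelial primary cells, cultures are incubated 24 h, and IP-10 is then quantified by ELISA. Gain or loss of signal is fitted in both directions relative to DMSO.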

[4] = read-out: Monokine induced gamma interferon (MIG), CXCL9 (gene 4283); experiment: BSK_BE3C_MIG: BioMAP Diversity Plus: BE3C Assay for Monokine induced gamma interferon (MIG) Biomarker Activity (AID 2283035); conditions: primary human bronchial epithelial cells; actives raise or lower the signal
In short: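 MIG level was determined by ELISA after 24 h chemical treatment of primary human bronchial epithelial cells. Values were fitted bidirectionally with DMSO as the negative control and activity baseline.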

[5] = read-out: Transforming growth factor beta 1 (TGFb1), TGFB1 (gene 7040); experiment: BSK_BE3C_TGFb1: BioMAP Diversity Plus: BE3C Assay for Transforming growth factor beta 1 (TGFb1) Biomarker Activity (AID 2283036); conditions: primary human bronchial epithelial cells; actives raise or lower the signal
In short: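 Primary human lung bronchial epithelial cells; compound exposure 24 h; TGF-b1 by ELISA; bidirectional fit, DMSO baseline. Parallel SRB total-protein staining for cytotoxicity.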

[6] = read-out: Plasminogen activator inhibitor-1 (PAI1), SERPINE1 (gene 5054); experiment: BSK_BE3C_PAI1: BioMAP Diversity Plus: BE3C Assay for Plasminogen activator inhibitor-1 (PAI1) Biomarker Activity (AID 2283037); conditions: primary human bronchial epithelial cells; actives raise or lower the signal
In short: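 Primary human lung bronchial epithelial cells; chemical dosing; 24 h; PAI-1 measured by ELISA; bidirectional fit referenced to DMSO as negative control.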

[7] = read-out: urokinase plasminogen activator (uPA), PLAU (gene 5328); experiment: BSK_BE3C_uPA: BioMAP Diversity Plus: BE3C Assay for urokinase plasminogen activator (uPA) Biomarker Activity (AID 2283038); conditions: primary human bronchial epithelial cells; actives raise or lower the signal
In short: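 ELISA for uPA on human primary bronchial epithelial cultures 24 h post-treatment, gain or loss against DMSO. Parallel SRB staining (0.1% after 10% TCA fixation, 560 nm) assessed overt cytotoxicity.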

[8] = read-out: Interleukin-6 (IL6), IL6 (gene 3569); experiment: BSK_CASM3C_IL6: BioMAP Diversity Plus: CASM3C Assay for Interleukin-6 (IL6) Biomarker Activity for (AID 2283040); conditions: primary human coronary artery smooth muscle cells; actives raise or lower the signal
[9] = read-out: Urokinase-type plasminogen activator receptor (uPAR), PLAUR (gene 5329); experiment: BSK_BE3C_uPAR: BioMAP Diversity Plus: BE3C Assay for Urokinase-type plasminogen activator receptor (uPAR) Biomarker Activity (AID 2283039); conditions: primary human bronchial epithelial cells; actives raise or lower the signal;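 further: uPAR protein level measured by ELISA on the cells; cells exposed to compound for one day before measurement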
In short: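 Human bronchial epithelial primary cells; chemical exposure 24 h; uPAR by ELISA; bidirectional fit vs DMSO control.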

Measured: AC50

C=C[Si](OCC)(OCC)OCC
not listed: [9]
inactive: all other assays above

Cc1cc(C2(c3cc(C)c(O)cc3C)OS(=O)(=O)c3ccccc32)c(C)cc1O
not listed: [5] | [9]
inactive: all other assays above

CCC(=O)OCc1ccccc1
not listed: [5] | [9]
inactive: all other assays above

O=C(O)c1cn(C2CC2)c2cc(N3CCNCC3)c(F)cc2c1=O
not listed: [9]
inactive: all other assays above

CCCCC(CC)COCCC#N (configuration not stated)
not listed: [9]
inactive: all other assays above

O=C(O)c1cn(-c2ccc(F)cc2)c2cc(N3CCNCC3)c(F)cc2c1=O
not listed: [9]
inactive: all other assays above

CC1COc2ccccc2N1C(=O)C(Cl)Cl (configuration not stated)
active: [1] 7.78 µM | [2] 8.19 µM | [3] 12.2 µM | [6] 3.97 µM | [7] 0.016 µM | [8] 8.9 µM
inactive: [4] | [5]

CC(C)c1ccc(C(C)C)cc1
active: [1] 30.8 µM | [2] 35.1 µM | [3] 30.9 µM | [8] 20 µM
not listed: [9]
inactive: all other assays above

C=CCOC(=O)CCC1CCCCC1
not listed: [5] | [9]
inactive: all other assays above

Nc1cc([N+](=O)[O-])ccc1Cl
not listed: [9]
inactive: all other assays above

Nc1cc([N+](=O)[O-])ccc1O
inactive: [1] | [2] | [3] | [4] | [6] | [7] | [9] | [8]
active: [6] 11.8 µM

Cc1ccc(O)c(C(C)(C)C)c1
inactive: [5] | [6]
active: [1] 30.5 µM | [2] 30.5 µM | [3] 36.8 µM | [4] 35 µM | [7] 31.6 µM | [8] 10.6 µM

OC1OC[C@@H](O)[C@H](O)[C@H]1O (some centres not stated)
not listed: [5] | [9]
inactive: all other assays above

CC(C)(COC(=O)c1ccccc1)COC(=O)c1ccccc1
active: [2] 20 µM
not listed: [9]
inactive: all other assays above

OC[C@H]1O[C@H](O[C@]2(CCl)O[C@H](CCl)[C@@H](O)[C@@H]2O)[C@H](O)[C@@H](O)[C@H]1Cl
not listed: [5]
inactive: all other assays above

O=C1CCCCCCCCCCCCCCO1
inactive: [4]
active: [1] 20 µM | [2] 27.4 µM | [3] 12.6 µM | [5] 14.6 µM | [6] 20 µM | [7] 32.7 µM | [8] 31.6 µM

CC(=O)OCCC(C)CC(C)(C)C (configuration not stated)
not listed: [5] | [9]
inactive: all other assays above

NCCNCCN
not listed: [5] | [9]
inactive: all other assays above

C=C(C)C(=O)O[C@H]1C[C@@H]2CC[C@@]1(C)C2(C)C
active: [1] 20 µM | [2] 10.1 µM | [3] 33.2 µM | [4] 30.4 µM | [5] 26.4 µM | [6] 20 µM | [7] 20 µM | [8] 13 µM

CCCCCCCCCCCCCCCCCC(=O)OCC(CC)CCCC (configuration not stated)
active: [6] 0.25 µM
not listed: [9]
inactive: all other assays above

CC(=O)O[C@]1(C(C)=O)CC[C@H]2[C@@H]3C[C@H](C)C4=CC(=O)CC[C@]4(C)[C@H]3CC[C@@]21C
active: [1] 10 µM | [8] 0.0082 µM
not listed: [9]
inactive: all other assays above

CCCCC(CC)COC(=O)/C=C\C(=O)OCC(CC)CCCC (configuration not stated)
not listed: [9]
inactive: all other assays above

C[C@H]1C[C@@H]2[C@H]([C@@H](O)C[C@@]3(C)[C@H]2CC[C@]3(O)C(=O)CO)[C@@]2(C)C=CC(=O)C=C12
active: [8] 352 nM and 321 nM
not listed: [5] | [9]
inactive: all other assays above

C#C[C@]1(O)CC[C@H]2[C@@H]3CCC4=Cc5oncc5C[C@]4(C)[C@H]3CC[C@@]21C
active: [2] 30.1 µM | [3] 31.2 µM
not listed: [9]
inactive: all other assays above

Cc1ccc(Nc2ccc(O)c3c2C(=O)c2ccccc2C3=O)cc1
not listed: [9]
inactive: all other assays above

CC(=O)/C=C/C1=C(C)CCCC1(C)C
not listed: [9]
inactive: all other assays above
